Screening results from PubChem.
Efflux pump mplx – antifungal efflux pump inhibition, Nile Red retention; S. cerevisiae Candida pump triplex; inhibition, % at 10 µM; 0.44% of 330,000 active; AID 485275;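 active means plate passing quality check with inhibition over a set limit, or well fluorescence over plate mean plus 4 SD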;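 further: Nile Red retained in pooled yeast measured as flow cytometry median fluorescence; 0% = buffer negative control and 100% = Enniatin B positive control; higher means more Nile Red kept so more efflux inhibition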
SKN-1 block – C. elegans SKN-1 inhibition | C. elegans VP596 Pgst-4::GFP/RFP ratio, acrylamide-induced, 24 h | inhibition, % at 21.8 µM | 0.49% of 360,000 active;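 active means interference check ratio from 0.5 to 1.5 plus GFP to RFP signal ratio inhibition reaching or exceeding a fixed threshold, cut at about 30% in these data, passing the limit was not always enough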
HGIII-sPLA2 inh – Inhibits HGIII-sPLA2 liposome hydrolysis, primary screen; QFRET BODIPY PC-A2 liposome hydrolysis, fluorescence; inhibition, % at 12.2 µM; 0.56% of 370,000 active; Q9NZ20;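 active means inhibition above mean plus 3 SD of compounds lying within the high and low control bounds, cut at about 19% in these data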;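 further: 0% = median of test compound wells and 100% = no enzyme DMSO wells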
Target sequence (Q9NZ20 whole entry, looked up): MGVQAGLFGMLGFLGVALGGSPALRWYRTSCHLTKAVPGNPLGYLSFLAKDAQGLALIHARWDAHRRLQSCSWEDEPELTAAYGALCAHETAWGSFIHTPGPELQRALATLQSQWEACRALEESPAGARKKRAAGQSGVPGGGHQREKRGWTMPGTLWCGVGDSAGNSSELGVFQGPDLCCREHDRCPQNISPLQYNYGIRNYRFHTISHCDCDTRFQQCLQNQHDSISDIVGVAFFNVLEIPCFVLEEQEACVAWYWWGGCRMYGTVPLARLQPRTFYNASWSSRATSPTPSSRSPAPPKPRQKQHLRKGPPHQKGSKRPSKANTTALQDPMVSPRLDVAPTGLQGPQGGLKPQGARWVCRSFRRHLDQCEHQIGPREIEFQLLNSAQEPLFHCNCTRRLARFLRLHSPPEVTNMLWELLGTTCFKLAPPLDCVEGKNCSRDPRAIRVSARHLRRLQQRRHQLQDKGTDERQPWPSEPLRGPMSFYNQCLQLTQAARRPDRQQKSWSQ
Mot1-301 SUMO – SUMOylation pathway inhibition by Mot1-301 growth rescue; 1% of 320,000 active; AID 2716; growth rescue, % at 18.8 µM; S. cerevisiae Mot1-301 growth rescue, ATP luminescence, 38.5C; percent above DMSO median, 100 means doubled;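 active means every valid replicate shows activation above 250% relative to neutral control wells; inactive means the rest, any valid replicate at or below 250%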;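 further: OY570 slx delta 5 strain wells were the positive control but not used for scaling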
sPLA2 confirm – human GIII-sPLA2 inhibition, confirmation. inhibition, % at 12.2 µM. recombinant hGIII-sPLA2, BODIPY PC-A2 QFRET fluorescence. 34% of 2,000 active. shares compounds with HGIII-sPLA2 inh;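 active means mean inhibition across triplicates above the hit cutoff set in the earlier primary screen, cut at about 19% in these data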;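 further: 0% = enzyme with DMSO and 100% = DMSO wells lacking enzyme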
535nm interf – counter-screen for HGIII-sPLA2 inhibitors: 535nm fluorescence interference; inhibition, % at 12.2 µM; 8.5% of 2,000 active; shares compounds with HGIII-sPLA2 inh; BODIPY FL product fluorescence interference, QFRET;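 active means average inhibition above the solvent-only control mean plus 3 SD, cut at about 6% in these data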;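 further: 0% = DMSO with substrate plus product and 100% = DMSO with substrate alone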
BODIPY interf DR – 535nm optical interference dose response, HGIII-sPLA2 counter-screen; shares compounds with HGIII-sPLA2 inh; BODIPY FL product fluorescence interference, cell-free; IC50, µM; 240 tested, under 10 active;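 active means IC50 at or below 10 µM; inactive means IC50 above 10 µM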
The depositor's hits bear a star. Most compounds without a hit are left out; they make up all but 2.2% or so of the library.

CCCCn1nnnc1C(c1ccccc1)N1CCN(c2ccc(C(F)(F)F)cc2[N+](=O)[O-])CC1 (configuration not stated) was read as SKN-1 block 9 and HGIII-sPLA2 inh -21.
For CCCCN(CC)S(=O)(=O)c1ccc(C(=O)N=c2sc3cc(NC(C)=O)ccc3n2C)cc1 the results were Efflux pump mplx 0, SKN-1 block -7, HGIII-sPLA2 inh 20*, Mot1-301 SUMO -11, sPLA2 confirm -28 and 535nm interf -13.
O=C1CCCCCCC(=O)[C@H](O)C[C@H](c2ccccc2)O1 was read as SKN-1 block 14 and HGIII-sPLA2 inh 5.
Screening CC1(C)CC(=O)C=C(Nc2ccc(Br)cn2)C1 returned Efflux pump mplx 0, SKN-1 block 3, HGIII-sPLA2 inh 21*, Mot1-301 SUMO 10, sPLA2 confirm 2 and 535nm interf -8.
`O=C(CCc1ccccc1)N1CCN(c2ccc(F)cc2)CC1` gave Efflux pump mplx 0, SKN-1 block 3, HGIII-sPLA2 inh 4 and Mot1-301 SUMO 8.
For CCOC(=O)[C@@]12CN(C(=O)OC(C)(C)C)CC=C1N(Cc1ccc(OC)cc1)C(=O)[C@H]2CC(=O)N1CCN(C(=O)C2CC2)CC1 the results were HGIII-sPLA2 inh 6.
`O=C(c1cc2ccccc2o1)N1CCN(c2ncccn2)CC1` gave Efflux pump mplx 0, SKN-1 block 14, HGIII-sPLA2 inh 0 and Mot1-301 SUMO -3.
Screening Cc1cc(NC(=O)Cn2cc([N+](=O)[O-])cn2)no1 returned Efflux pump mplx 0, SKN-1 block -5, HGIII-sPLA2 inh 7 and Mot1-301 SUMO -6.
O=C(/C=C/Nc1cccc(F)c1)c1ccco1 was read as Efflux pump mplx 0, SKN-1 block 35, HGIII-sPLA2 inh -7 and Mot1-301 SUMO -6.
For Clc1ncccc1-c1nnn(-c2ccccc2)n1 the results were SKN-1 block 26, HGIII-sPLA2 inh -1 and Mot1-301 SUMO -1.
Cc1cnn(CCC(=O)NNC(=S)NCC(C)C)c1 was read as Efflux pump mplx 0, SKN-1 block 3, HGIII-sPLA2 inh 22*, Mot1-301 SUMO 22, sPLA2 confirm 8 and 535nm interf -2.
`CC(C)(C)c1cc(-c2n[nH]c(=S)n2-c2ccc(Cl)cc2)n[nH]1` gave Efflux pump mplx 0, SKN-1 block 0, HGIII-sPLA2 inh 21*, Mot1-301 SUMO -15, sPLA2 confirm 27* and 535nm interf 4.
`COc1ccc(NS(=O)(=O)c2cc(NC(=O)c3cnc(C)cn3)ccc2N2CCCC2)cc1` gave Efflux pump mplx 0, SKN-1 block 11, HGIII-sPLA2 inh 6 and Mot1-301 SUMO 15.
Screening Cc1ccc(S(=O)(=O)Nc2ccc(N3CCOCC3)nc2)cc1 returned Efflux pump mplx 0, SKN-1 block 2, HGIII-sPLA2 inh 3 and Mot1-301 SUMO 393.
`O=C(OCCC12CC3CC(CC(C3)C1)C2)c1ccc(NCc2cc(O)ccc2O)cc1` gave SKN-1 block 20, HGIII-sPLA2 inh 21*, sPLA2 confirm 21* and 535nm interf 13*.
Screening Cc1cc(NC(=O)Cc2cn(Cc3ccccc3)c3ccccc23)ccc1Oc1cccnc1 returned HGIII-sPLA2 inh -9.
Screening CCCC(=O)NC(c1ccc(N(C)C)cc1)c1ccc2cccnc2c1O (configuration not stated) returned Efflux pump mplx 0, SKN-1 block -3, HGIII-sPLA2 inh 23*, Mot1-301 SUMO -1, sPLA2 confirm 25* and 535nm interf -5.
For COc1ccc(C2Nc3ccccc3C(=O)N2c2ccc(F)cc2)cc1CSc1ccccn1 (configuration not stated) the results were Efflux pump mplx 0, SKN-1 block 2, HGIII-sPLA2 inh 20*, Mot1-301 SUMO -15, sPLA2 confirm 12 and 535nm interf -7.
Cc1ccnc(SCC(=O)Nc2cc(C)on2)n1 was read as Efflux pump mplx 0, SKN-1 block 9, HGIII-sPLA2 inh 7 and Mot1-301 SUMO -2.
Screening CCCC(=O)NC(c1ccc(C(C)C)cc1)c1ccc2cccnc2c1O (configuration not stated) returned Efflux pump mplx 0, SKN-1 block 15, HGIII-sPLA2 inh 20*, Mot1-301 SUMO -16, sPLA2 confirm 18 and 535nm interf -12.
S=C(N/N=C/c1cccs1)NC1CC2CCC1C2 (configuration not stated) was read as Efflux pump mplx 0, SKN-1 block 14, HGIII-sPLA2 inh 28*, Mot1-301 SUMO 2, sPLA2 confirm 36*, 535nm interf 3 and BODIPY interf DR >122.
`CC(c1ccccc1)N(NC(=O)C(O)(c1ccccc1)c1ccccc1)C(=O)c1ccccc1` (configuration not stated) gave Efflux pump mplx 0, SKN-1 block 4, HGIII-sPLA2 inh 22*, Mot1-301 SUMO 2, sPLA2 confirm 13 and 535nm interf -19.
For COc1ccc(Cc2nc3ccc(C(=O)NCCc4ncccc4C)cc3o2)cc1OC the results were SKN-1 block 0 and HGIII-sPLA2 inh -3.
`COc1ccccc1NC(=S)NNC(=O)c1nn(C)c(C)c1Cl` gave Efflux pump mplx 0, SKN-1 block -4, HGIII-sPLA2 inh 34*, Mot1-301 SUMO 1, sPLA2 confirm 46*, 535nm interf 1 and BODIPY interf DR >122.
For O=C(Nc1ccccc1)Nc1ccc(Nc2ccccc2)cc1 the results were Efflux pump mplx 0, SKN-1 block -7, HGIII-sPLA2 inh 25*, Mot1-301 SUMO 7, sPLA2 confirm 6 and 535nm interf 0.
For COc1ccc(CC(=O)N2CCc3cc(OC)c(OC)cc3C2)cc1 the results were Efflux pump mplx 0, SKN-1 block 18, HGIII-sPLA2 inh 13 and Mot1-301 SUMO -4.
CCC(C)(C(=O)NC1CCCCC1)N(C(=O)c1ccccn1)c1ccccc1 (configuration not stated) was read as Efflux pump mplx 0, SKN-1 block 19, HGIII-sPLA2 inh 8 and Mot1-301 SUMO 6.
`CC(C)C(N)c1csc(NC(=O)Nc2cccc(Cl)c2)n1` (configuration not stated) gave SKN-1 block -3, HGIII-sPLA2 inh 22*, sPLA2 confirm 8 and 535nm interf -9.
Screening O=c1cc(C(F)(F)F)[nH]c2ccccc12 returned Efflux pump mplx 0, SKN-1 block -5, HGIII-sPLA2 inh 3 and Mot1-301 SUMO -23.
`Cc1cccc(C)c1NC(=S)NC1CCCCC1` gave Efflux pump mplx 0, SKN-1 block 5, HGIII-sPLA2 inh 24*, Mot1-301 SUMO -24, sPLA2 confirm 21* and 535nm interf -5.
For Cc1ccc(NC(=O)CN2CCCC2)cc1 the results were Efflux pump mplx 0, SKN-1 block 2, HGIII-sPLA2 inh 79*, Mot1-301 SUMO 12, sPLA2 confirm 6 and 535nm interf -4.
